Data as given in PubChem BioAssay (NCI).
About 83,000 compounds went through this panel and 20% of them were active in at least one assay; those are over-represented in the sample as a whole.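 Single-concentration screen, 48 h exposure, 96-well plates. Endpoint: percent growth. Below 10 = active.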 Values without a mark were called inactive. Calls of active or inactive are those of the source.

test system: MDA-MB-468 breast; experiment: NCI-60 one-dose screen, 48 h (100 = growth as untreated, 0 = no growth, -100 = all killed); details: 10 µM unless noted

Compared with `CCCn1nc(C(=O)N2CCCCC2)c2c1CCC(N1CCC(c3ccncc3)CC1)C2` (stereo not drawn), `O=C(/C=C/c1ccccc1)c1ccc(-n2cc(CN3CCN(c4cc5c(cc4F)c(=O)c(C(=O)O)cn5C4CC4)CC3)nn2)cc1` is lower in growth: 104% for the first, 66% for the second.

First: CC(C)(C)c1cc(C=Nc2cccc(C(F)(F)F)c2)c(O)c(C(C)(C)C)c1
Second: Cc1cccc(/C=C/c2nn3c(-c4ccco4)nnc3s2)c1
The growth of the first is higher: 95.8% for the first, 93.9% for the second.

Going from `Cc1ccc(-c2nc(C#N)c(S(=O)(=O)N(C)CCO)o2)cc1` to `Cc1ccc(NC(=O)c2nc(S(C)=O)oc2-c2ccc(F)cc2)cc1Nc1nccc(-c2cccnc2)n1` (stereo not drawn), the growth falls from 46.1% to 10.6%.

Compared with `O=c1[nH][n+](-c2ccc(Cl)cc2)no1`, `O=c1[nH]c(Sc2sc3ccc(Cl)cc3c2CBr)nc(=S)[nH]1` is lower in growth: 93.2% for the first, 19.1% for the second.

Going from `C=C(C)[C@@H]1CC[C@]2(C(N)=O)CC[C@]3(C)[C@H](CC[C@@H]4[C@@]5(C)C/C(=C/c6ccco6)C(=O)C(C)(C)[C@@H]5CC[C@]43C)[C@@H]12` to `CC(=O)c1nnn(-c2c(C(=O)n3nc(C)cc3C)sc(=S)n2-c2ccccc2)c1C`, the growth rises from 87.6% to 96.8%.

`Nc1cc2ccccc2c(O)c1O` was tested, and the growth was -3.32% (active).
`COc1ncc(-c2ccc3ncnc(Nc4cccc(Cl)c4)c3c2)cc1NS(=O)(=O)CCN1CCOCC1` was tested, and the growth was -52.8% (active).
With `CN1CCN(Cc2ccc(NC(=O)c3cncc(C#Cc4cnc(N)c5cnccc45)c3)cc2C(F)(F)F)CC1` the growth was 6.98% (active).
